Most compounds without a hit are left out; they make up all but 0.92% or so of the library.
PKM2 act: qHTS Assay for Activators of Human Muscle isoform 2 Pyruvate Kinase | Pyruvate kinase PKM (Homo sapiens), P14618 | purified PKM2, Kinase-Glo ATP luminescence, activation; response scale: 0% is enzyme alone, no compound | Potency, µM (top dose mostly 57.5 µM), for the others: at the top dose activation, actives largely listed as activators | 260,000 tested, 0.34% active; further: potency means the concentration at half of the fitted maximal effect; on the % scale 0 is the no-effect control and ±100 the full control effect; nearly all actives have a fitted effect of over 55% in size
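hPK-M2, >95% pure; 0.1 mM ADP / 0.5 mM PEP final; imidazole pH7.2 buffer w/ 7 mM MgCl2, 50 mM KCl; 1 h RT; Kinase-Glo lum. Intermediate enzyme activity for dual inhibitor/activator qHTS.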
RXFP1 agonist: qHTS Assay for Agonists of the Relaxin Receptor RXFP1 | Relaxin receptor 1 (Homo sapiens), Q9HBX9 | HEK293T-RXFP1 cAMP TR-FRET, 30 min; response scale: percent of porcine relaxin response, buffer zero | Potency, µM (series often up to 57.5 µM), inactives show top-dose activation, most hits filed as activators | 370,000 tested, 0.3% active; further: potency means the concentration at half of the fitted maximal effect; on the % scale 0 is the no-effect control and ±100 the full control effect; nearly all actives have a fitted effect of over 60% in size
Target sequence (Q9HBX9 whole entry, looked up): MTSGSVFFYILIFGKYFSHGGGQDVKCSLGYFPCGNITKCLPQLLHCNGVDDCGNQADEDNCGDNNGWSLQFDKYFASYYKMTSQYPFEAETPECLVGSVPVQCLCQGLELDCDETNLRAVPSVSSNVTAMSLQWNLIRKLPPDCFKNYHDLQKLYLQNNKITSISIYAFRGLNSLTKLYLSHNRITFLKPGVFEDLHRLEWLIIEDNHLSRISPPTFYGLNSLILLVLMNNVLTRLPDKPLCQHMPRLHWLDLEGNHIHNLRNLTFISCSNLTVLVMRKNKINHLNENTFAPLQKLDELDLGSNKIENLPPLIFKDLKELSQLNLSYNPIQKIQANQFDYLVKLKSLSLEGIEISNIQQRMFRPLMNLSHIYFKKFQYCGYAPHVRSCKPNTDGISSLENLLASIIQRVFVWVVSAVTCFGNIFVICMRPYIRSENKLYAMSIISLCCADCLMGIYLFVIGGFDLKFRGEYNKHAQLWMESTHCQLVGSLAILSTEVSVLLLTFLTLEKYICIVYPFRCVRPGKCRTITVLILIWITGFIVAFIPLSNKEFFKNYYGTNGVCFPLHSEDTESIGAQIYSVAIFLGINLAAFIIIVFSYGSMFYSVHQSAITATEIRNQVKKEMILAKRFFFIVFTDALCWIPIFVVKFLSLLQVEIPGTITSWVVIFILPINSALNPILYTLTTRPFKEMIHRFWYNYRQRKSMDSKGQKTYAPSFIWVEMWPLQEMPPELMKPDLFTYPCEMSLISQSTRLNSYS
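HEK293T cells stably expressing RXFP1 were pretreated with the PDE4 inhibitor Ro 20174, exposed to compounds for 30 min at 37C, lysed, and cAMP was read by TR-FRET. Data normalized to buffer (basal) and 29 nM porcine relaxin (100%).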
KinaseGlo FLuc: Counterscreen for Luciferase (Kinase-Glo TM) Inhibition; Kinase-Glo luciferase, ATP luminescence, 8 min; Potency, µM (doses to about 38.3 µM), inactives show at the top dose activity change, negative = inhibition, actives largely listed as inhibitors; AID 1379, 2008; Luciferin 4-monooxygenase (Photuris pensylvanica), Q27757; 200,000 tested, 0.28% active; further: potency means the concentration at half of the fitted maximal effect; on the % scale 0 is the no-effect control and ±100 the full control effect; nearly all actives have a fitted effect of over 60% in size
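Luminescence was the read-out, taken after 8-minute incubation at ambient temperature. Luciferase turned over luciferin with 10 uM ATP in imidazole pH 7.2 buffer containing KCl, MgCl2, Tween 20 and BSA.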
miR-21 act: qHTS Assay for Modulators of miRNAs and/orActivators of miR-21; Potency, µM (top dose mostly 38.3 µM), for the others: at the highest dose activity change, positive = activation, most hits filed as activators; HeLa miR-21 FLuc reporter, luciferase, 48 h; 340,000 tested, under 10 active;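 further: % of control where 0% means no effect; miR-21 action dims this reporter so a rising signal means less miR-21 action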
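Using DMEM plus 10% FBS, HeLa miR-21-FLuc cells are incubated with test compounds (final up to about 40uM) for 48 hours; firefly luciferase signal is then imaged following reagent-mediated lysis.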
RXFP1 antagonist: qHTS Assay for Antagonists of the Relaxin Receptor RXFP1 | HEK293-RXFP1, relaxin-stimulated cAMP HTRF, 30 min; stronger effect = lower value | AID 1259400, 2018 | 350,000 tested, 0.59% active | Relaxin receptor 1 (Homo sapiens), Q9HBX9 | activity change, negative = inhibition, % at 57.5 µM;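 active means activity change of -60% or lower, but not beyond a set lower limit; inconclusive means change between -60% and -40%, or beyond the set limit; inactive means change above -40%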; further: on the % scale 0 is the no-effect control and ±100 the full control effect
GALK inh: qHTS Assay for Inhibitors of Human Galactokinase (GALK). P51570. Purified GALK, Kinase-Glo residual ATP luminescence. Potency, µM (doses to about 57.5 µM), for the others: top-dose activity change, negative = inhibition, hits mostly inhibitors. 270,000 tested, 0.007% active; further: potency means the concentration at half of the fitted maximal effect; on the % scale 0 is the no-effect control and ±100 the full control effect
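ATP-depletion format; final 35 uM ATP, 100 uM D-galactose, 5 nM enzyme; pH 8.0 HEPES/Mg2+ buffer; 60 min RT; luminescence read 10 min after detection reagent.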
An asterisk follows results filed as active; ? = inconclusive; · = no result given; [ ] = remark or other dose. Unless noted, the call rests on the fitted dose curve; in most records, active means well fitted curve in the direction sought with a large enough effect; inconclusive means small, poorly fitted or top-dose-only effect, or another doubt; inactive means no such curve, though single readings can be large; an effect the other way counts as inactive or inconclusive.

SMILES	PKM2 act	RXFP1 agonist	KinaseGlo FLuc	miR-21 act	RXFP1 antagonist	GALK inh
COc1ccc(N/N=C(/C#N)S(=O)(=O)c2nsc(C)c2C#N)cc1	-2%	4%	4%	-10%	-2	?
Cc1ccc(C(=O)Nc2nc3ccc(S(C)(=O)=O)cc3s2)o1	-28%	-1%	13µM*	-8%	8	0%
COc1ccc(C(C)C)cc1S(=O)(=O)NCCCn1ccnc1	-1%	-1%	·	-4%	-63*	-2%
CC(=O)Nc1ccc(NC(=O)CSc2ccc(-c3cccnc3)nn2)cc1	3%	9%	·	6%	-6	6%
Cc1ccccc1OCc1nnc2c3cnn(C)c3ncn12	28µM*	-1%	-9%	-26%	10	4%
Cc1cccc(NC(=O)CCc2ccc(S(=O)(=O)NC3CCCCC3)cc2)c1	2%	0%	-3%	7%	-2	1%
CCc1ccccc1NC(=O)CN(Cc1ccccc1)S(=O)(=O)c1ccc2nc(C)sc2c1	·	2%	·	-2%	-10	·
O=c1[nH]c2ccccc2c(=O)n1CCCl	·	·	·	·	11	·
O=C1NC(Cc2ccc(O)cc2)c2nc3ccc(Br)cc3c(=O)n2-c2ncccc21 (stereo not drawn)	·	·	·	·	5	·
CC(C)(CC(=O)OCC(=O)Nc1ccccc1F)CC1=NS(=O)(=O)c2ccccc2N1	·	-2%	·	10%	?	6%
CCOC(=O)COc1ccc2c(C)c(CCN(CC)CC)c(=O)oc2c1Cl	·	·	·	·	-14	·
OC[C@@H](O)[C@@H](O)CCc1ccccc1	·	·	2%	·	·	·
O=C(O)COc1ccccc1/C=C1\C(=O)Nc2ccc(Br)cc21	·	-1%	·	-2%	-19	-11%
COc1cccc(CNC(=O)c2oc3c(c2C)-c2nn(Cc4cccc(Cl)c4)cc2CC3)c1	·	0%	·	12%	-118*	·
COC(=O)c1cc2oc(C)cc2n1CC(=O)Nc1cc(Cl)ccc1OC	·	2%	·	-1%	7	·
COC(=O)c1ccc(C(c2c(N)n(Cc3ccccc3)c(=O)n(C)c2=O)N2CCOCC2)cc1 (stereo not drawn)	13µM*	1%	1%	3%	3	1%
COc1ccc(/C=C/CN2CCCC(CO)(Cc3cccc(Cl)c3)C2)cc1 (stereo not drawn)	3%	-2%	1%	-3%	-69*	0%
CN(CCC#N)C(=O)CSc1nc2scc(-c3ccccc3)c2c(=O)[nH]1	-9%	2%	3%	-3%	·	0%
COc1ccccc1/C=C/CN1CCCC(CO)(Cc2cccc(Cl)c2)C1 (stereo not drawn)	-4%	1%	1%	7%	?	1%
Cc1cc(S(=O)(=O)Nc2ccc(C(=O)NCC3(N4CCCCC4)CCCCC3)cc2)ccc1F	·	0%	·	·	-77*	·
CCn1c(=O)c2sccc2n2c(CCC(=O)N3CCN(c4ccccc4OC)CC3)nnc12	·	11%	·	2%	·	·
CN1/C(=C\C(=O)c2ccco2)C(C)(C)c2ccccc21	-3%	0%	-6%	?	-86*	2%
O=S(=O)(Nc1c(F)cccc1F)c1ccc2c(c1)OCCO2	-4%	1%	·	2%	-2	-1%
Cc1[nH]nc(-c2ccc(O)c(C)c2O)c1-c1cnn(-c2ccccc2)c1	11%	1%	-4%	-8%	-87*	-4%
CCc1ccc(NC(=O)CSC2=Nc3ccccc3C3=NC(CC(=O)NC4CCCCC4)C(=O)N23)cc1 (stereo not drawn)	·	1%	·	-3%	-70*	·
SMILES	PKM2 act	RXFP1 agonist	KinaseGlo FLuc	miR-21 act	RXFP1 antagonist	GALK inh
O=c1oc2cc(S(=O)(=O)NCCCO)ccc2c2ccc(S(=O)(=O)NCCCO)cc12	14µM*	1%	·	-1%	0	5%
Cc1noc(/C=C/c2ccco2)c1S(=O)(=O)N1CCC(C(=O)N2CCc3ccccc3C2)CC1	20µM*	4%	-5%	-7%	?	1%
Cc1ccc(-c2nc3ccccc3[nH]2)s1	-27%	1%	13µM*	-20%	-16	5%
CCOC(=O)CC(C(=O)OCC)C1CCCCC1=O (stereo not drawn)	·	·	2%	·	·	·
COc1cccc(NC(=O)N2CCCC2C(=O)Nc2cc(C)ccc2OC)c1 (stereo not drawn)	-1%	-4%	·	-10%	3	17%
COc1ccc(-c2noc(CCC(=O)Nc3cccnc3)n2)cc1OC	8.9µM*	7%	-7%	-24%	-7	3%
CCCc1c(C)c2ccc(O)c(CN3CCN(c4ccc(F)cc4)CC3)c2oc1=O	·	0%	·	0%	-14	·
O=C(CC1C(=O)N(c2ccccc2)C(=S)N1c1ccccc1)c1ccc(Br)cc1 (stereo not drawn)	5%	1%	2%	-13%	-73*	-4%
COc1ccc(-c2cc(-c3cc(C)ccc3O)[nH]n2)cc1	-3%	1%	1%	-60%	-100*	-3%
CCN(CC)CCCN(C(=O)c1ccco1)c1nc(-c2ccc(Cl)cc2)cs1	0%	1%	·	3%	-96*	-2%
O=C(Nc1ccc2c(c1)nc1n2CCSC1)c1ccco1	3%	1%	10µM*	9%	-12	-1%
CCOC(=O)c1c(-c2ccccc2)csc1NC(=O)c1cc2ccccc2oc1=O	-1%	1%	1%	1%	·	-1%
Cc1ccc2[nH]c3c(=S)nc[nH]c3c2c1	0%	3.5µM*	4%	-64%	19	-2%
Cc1cc(O)c(CN2CCN(c3ccc(F)cc3)CC2)c2oc(=O)cc(C)c12	·	25µM*	·	3%	-10	·
CCOc1ccc(CCNC(=O)CSc2n[nH]c(-c3ccccc3)n2)cc1OCC	·	4%	·	12%	-8	·
COC(=O)c1ccc(O)cc1	·	6%	0%[39.9 µM]	-3%	2	-1%
COc1cc(/C=C(\C#N)C(=O)Nc2ccc(C(=O)O)cc2)ccc1OC(=O)c1cccc(F)c1	-1%[11.5 µM]	0%	·	1%	-83*	-6%
COc1ccc(-c2nc3c(c4c2C[C@H](c2ccccc2)OC4)CN(C(=O)Cc2cccs2)CC3)c(C)c1	-6%[11.5 µM]	·	-2%[7.66 µM]	·	·	·
CCOc1ccc(CCNC(=O)CSc2nc3ccccc3nc2Cc2ccc(C)cc2)cc1OCC	·	14µM*	·	19%	2	·
